Compound activity (PubChem BioAssay)
FBW7 activator: activators of human E3 ligase FBW7; Q969H0; AlphaScreen FBW7–phospho-cyclin E peptide binding, activator screen; normalized activity (activation), % at 26.1 µM; 650,000 tested, 0.13% active; AID 1259310; in the data active = normalized activity above about 1.9%;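 also: purified mutant Fbw7 with reduced substrate affinity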
MITF primary: inhibitors of human MITF; O75030; AlphaScreen MITF homodimerization, bead proximity signal; inhibition, % at 2.6 µM; 650,000 tested, 0.91% active; AID 1259374; in the data active = inhibition above about 50%
Target sequence (O75030 whole entry, looked up): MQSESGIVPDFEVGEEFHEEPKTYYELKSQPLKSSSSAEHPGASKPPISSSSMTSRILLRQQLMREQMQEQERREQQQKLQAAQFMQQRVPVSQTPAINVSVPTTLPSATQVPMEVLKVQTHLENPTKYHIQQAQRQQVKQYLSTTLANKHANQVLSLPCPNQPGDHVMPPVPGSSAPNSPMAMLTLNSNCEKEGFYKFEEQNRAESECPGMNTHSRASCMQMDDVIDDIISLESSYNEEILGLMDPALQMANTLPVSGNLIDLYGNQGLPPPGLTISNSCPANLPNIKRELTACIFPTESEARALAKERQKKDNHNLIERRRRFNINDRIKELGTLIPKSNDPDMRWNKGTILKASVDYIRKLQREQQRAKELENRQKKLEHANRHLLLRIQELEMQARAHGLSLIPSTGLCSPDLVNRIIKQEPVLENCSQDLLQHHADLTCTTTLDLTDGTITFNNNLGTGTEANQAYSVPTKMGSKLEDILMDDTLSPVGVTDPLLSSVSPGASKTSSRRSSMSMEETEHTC
GPR151 activ: activators of human GPR151. Q8TDV0. PathHunter beta-arrestin GPR151 cells, luminescence. activation, % at 11.2 µM. 650,000 tested, 1% active. AID 1508602; in the data active = activation above about 4.9%
TEAD-YAP inh: TEAD-YAP interaction inhibition | inhibition, % at 9.12 µM | 640,000 tested, 1.4% active | HEK-TIYL cells, TEAD-Gal4/YAP UAS-luciferase luminescence; in the data active = inhibition above about 32%
GPR151 confirm: confirmation of human GPR151 activators; AID 1508609; 6,700 tested, under 10 active; GPR151 PathHunter beta-arrestin cells, luminescence, 90 min; % of EA-reagent control over plate median; activation, % at 11.2 µM; shares compounds with GPR151 activ;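 active = mean percent activation across replicates above the confirmation screen cutoff of 4.91%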
GPR119 counter: activates human GPR119 in a GPR151 counter-screen; GPR119 PathHunter beta-arrestin cells, luminescence, 90 min; 0 = compound-well median, 100 = enzyme-acceptor control; shares compounds with GPR151 activ; AID 1508611; 6,700 tested, 0.3% active; activation, % at 11.2 µM;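 active = mean percent activation in the counterscreen above 29.09%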;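 also: counterscreen on off-target GPR119 to flag nonselective hits from the GPR151 activator screen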
Numbers stand for hits. Rows were chosen to be rich in hits. Some 3.5% of all compounds tested hit in one or more screens of this group.

For O=C(COc1ncnc2ccc(Br)cc12)Nc1ccc(F)c([N+](=O)[O-])c1 the results were FBW7 activator inactive, MITF primary inactive, GPR151 activ 5.2, TEAD-YAP inh inactive, GPR151 confirm inactive and GPR119 counter inactive.
CCC(CC)C(=O)Nc1c2c(nn1-c1ccc(OC)cc1)CS(=O)(=O)C2 was read as FBW7 activator inactive, MITF primary inactive, GPR151 activ 7.4, TEAD-YAP inh inactive, GPR151 confirm inactive and GPR119 counter inactive.
Screening COC(=O)c1ccc(NC(=O)c2ccc(C)cc2Cl)cc1 returned FBW7 activator inactive, MITF primary inactive, GPR151 activ inactive and TEAD-YAP inh inactive.
For CCCCn1nnnc1SCC(=O)Nc1cccc(C)c1 the results were FBW7 activator inactive, MITF primary inactive, GPR151 activ inactive and TEAD-YAP inh inactive.
`Cn1nnc2c(N3CCN(C(=O)COc4ccc5ccccc5c4)CC3)ncnc21` gave FBW7 activator inactive, MITF primary inactive, GPR151 activ 5.1, TEAD-YAP inh inactive, GPR151 confirm inactive and GPR119 counter inactive.
Screening CCC(C)(C)NS(=O)(=O)c1cc(Br)cnc1N returned FBW7 activator inactive, MITF primary inactive, GPR151 activ 6.0, TEAD-YAP inh inactive, GPR151 confirm inactive and GPR119 counter inactive.
For Cc1ccc(C(C)C)cc1OCCOCCNCCN(C)C the results were FBW7 activator inactive, MITF primary inactive, GPR151 activ 5.1, TEAD-YAP inh inactive, GPR151 confirm inactive and GPR119 counter inactive.
O=C(O)CCN1C(=O)CSC1=S was read as FBW7 activator inactive, MITF primary inactive, GPR151 activ inactive and TEAD-YAP inh inactive.
Screening CN(C)c1cccc(C(=O)OCc2nnc(-c3ccccc3)o2)c1 returned FBW7 activator inactive, MITF primary inactive, GPR151 activ 6.6, TEAD-YAP inh inactive, GPR151 confirm inactive and GPR119 counter inactive.
For O=C(COc1ccccc1Cl)NNC(=O)c1ccncc1 the results were FBW7 activator inactive, MITF primary inactive, GPR151 activ inactive and TEAD-YAP inh inactive.
`COc1cc(OC)cc(C(=O)Nc2ccc(-c3nc4ccc(C)cc4s3)cc2)c1` gave FBW7 activator inactive, MITF primary inactive, GPR151 activ inactive and TEAD-YAP inh inactive.
`Cc1cccc(-n2ncc3c(N4CCC(C)CC4)ncnc32)c1` gave FBW7 activator inactive, MITF primary inactive, GPR151 activ inactive and TEAD-YAP inh inactive.
Nc1ccc(Cl)c(-c2nc3cc(Cl)ccc3o2)c1 was read as FBW7 activator inactive, MITF primary inactive, GPR151 activ inactive and TEAD-YAP inh inactive.
For O=C(Cc1c[nH]c2ccccc12)N(Cc1ccccc1)C1(C(=O)Nc2ccccc2)CCCCC1 the results were FBW7 activator inactive, MITF primary inactive, GPR151 activ inactive and TEAD-YAP inh inactive.
`CCCC(=O)N1CCC(O)(c2cccc(F)c2)CC1` gave FBW7 activator inactive, MITF primary inactive, GPR151 activ inactive and TEAD-YAP inh inactive.
`Cc1ccc(S(=O)(=O)N(C)CC(=O)OCc2cc([N+](=O)[O-])cc3c2OCOC3)cc1` gave FBW7 activator inactive, MITF primary inactive, GPR151 activ 8.1, TEAD-YAP inh inactive, GPR151 confirm inactive and GPR119 counter inactive.
For COc1cccc(NC(=O)CSc2nc3ccccc3c(=O)n2CCc2ccc(OC)c(OC)c2)c1 the results were FBW7 activator inactive, MITF primary inactive, GPR151 activ 5.0, TEAD-YAP inh inactive, GPR151 confirm inactive and GPR119 counter inactive.
For CCCOc1ccc(C(N)=O)cc1OC the results were FBW7 activator inactive, MITF primary inactive, GPR151 activ 5.6, TEAD-YAP inh inactive, GPR151 confirm inactive and GPR119 counter inactive.
Screening CCOC(=O)c1sc2nc(SCc3cc(F)cc4c3OCOC4)n(Cc3ccc(F)cc3)c(=O)c2c1C returned FBW7 activator inactive, MITF primary inactive, GPR151 activ inactive and TEAD-YAP inh inactive.
